Experimental data: the supplement of paper PMC6555819

system: VDR:RXRa (NR concentration 270 nM, RXRa partner concentration 90 nM); assay: PBM binding z-score (relative to random genomic background probes); higher = stronger binding; sequences stand for … in GC…GCGATTGACAGCGTAGAATGAAGG
Protocol: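 Protein-binding microarray (Agilent 4x180K custom design, double-stranded 60-nt probes: 5' GC cap, 34-nt variable region, 24-nt constant primer region; full probe sequence given). Purified or IVT nuclear receptor:RXRα heterodimers (3:1 NR:RXRα, mostly 270:90 nM) or homodimers were incubated for 1 h in PBS with 2% milk and no ligand, then detected with Alexa488 antibodies. Fluorescence from o1-orientation probes (~5 replicates averaged) was converted to z-scores against 500 random hg19 background probes. Variable regions are seed direct-repeat (DR0–DR5) sites, all their single-nucleotide variants and half-site ablations.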

Sequence	PBM binding z-score
GATACAGGGTCAAGGCCAGAGAACGCGTATTGAT	3.99
CGTCCAAGGTCTATGCTAGGTCAGTGAAAGCATT	0.278
GCGACTGGGGCAAAGCAGCTTACCATAAGGTTGG	-0.87
GCTCCGAGGACAAGGTCAGAGCTTTGTCCGTAGA	1.43
TAACCAAGGTGAAGGTCGTTGATCCCTCTGTAGA	1.31
TTAACAAGGTGAGCTGAGGTCGTTGATCCAACTC	4.08
CCGACTGGGGCAGGAAGGTTACCATACCATCCGG	0.235
CCTAGTTGGTCAACGTCACACACGCTATAGGTAC	0.309
CCTCGGAGGACCGAAGGTCAGAGCTGTCCGCTTT	0.565
TTACCAAGGTGCAGGTCGTTGATCCCTCTGTAGA	0.558
ACTGGGAGGACAAAGGTCAGAGCTACGCCAGTGA	3.73
TTACCAAGGTGCGCTGAGGTCGTTGATCCAACTC	4.07
TAGCCTAGCTCAGATCGGGCCAGTATACGCTATA	-0.94
TTTAGCAGGCCAGAGGGTCACTCAAGAGGTACGG	1.55
GCGACTGGGGCATCAGCAGATTACCATAACTTAA	-0.562
ACTGGCAGGCCAAGGGTCACTCAAGATTAGTCCG	2.69
CCTCGGAGAACAACAGGAGGTCAGAGCTGCCAGA	1.47
AGAACGAGGGCAGTGAGTTGATAGCACGGGTGGC	3.91
TCTGCTAGGTCAACGAAGGTCAGCTAATCTGCTA	4.97
CGAACGAGGGAATGAGTTGATAGCAAATGCCGAT	-0.28

Sequence	PBM binding z-score
TCAGATAGGTAAATGCTAGGTGAAAGTCCGATCT	0.407
TCTGCTAGGTCAACGATGTTCAGCTAATCTGCTA	1.67
ACTTACGCGTCAACGAGGTTATAGCACGCGTATA	3.57
CCTATTAGTTGACCATAAGGGCAACTGAAGCTCG	1.08
CCAGACAGGTGAGATGGTAACTCAGCCTCGATTA	-0.293
TCTATTGGTTGAAGGGCAACCGACGAGTCCGTTT	0.889
CGTCAAAGTTCACGGTAACGTAACAGAAAGCAGC	4.74
CGTCCAAGGACATAGGAGGTCAGTGAAGACAGAT	2.2
ATCTCTCGGTAAAAGTTCAGTGAATCCCGAGGAT	1.03
ATCTCTTGGTAAAGATAGTTCAGTGAATGCAAAT	0.811
GGAACGAGAGCAAGTTGATAGCAGAGTTTGATGG	-0.392
ATCTCTAAGTAAAAGTTCAGTGAATCCCGAGGAT	1.05
TCTCGTAGATCAATAGAGGTTAAGAAAGTGCGCT	1.68
GCTTGTATATCAAGGTTAAGAAAGACTAAGCTAA	0.325
TAGCATAGGTCATTCAGGGGCCAGTATAGAAAGC	4.18
ACAGACAGATGAGTGAAGGTAACTCAGCTGGACG	-0.157
GGAACGAGGGCAAGTTGATACCAGAGTTTGATGG	1.1
CCGACTGGGGCAAAGCTTACCATACTCAGTACGA	-0.585
ATCTCTAGGTAACAAGTTCAGAGAAAGAGAGGAC	2.01
AACTCTAGGTAAAGTTCAGTGAAAGATCGATAGA	1.15
